# PubChem BioAssay (NCI)
# This is part of a sample that, as a whole, favours compounds with a hit. Of some 79,000 tested, about 15% had one in any assay. A number with no mark means an inactive call. Active and inactive are the calls of the source. No stated cut-off is given here; in the data, active means growth inhibition above about 70%; inactive means the rest.
# Tests used:
# [1] = NCI Yeast Anticancer Drug Screen. Data for the rad50 strain (AID 155);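 further: 0% = growth of vehicle-only cultures of the same strain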; settings: S. cerevisiae rad50 strain growth inhibition, hits give high values
# Outline: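 Readout: growth inhibition relative to vehicle-treated cultures. Compound exposure was carried out in a genetically defined yeast strain deficient in DNA damage repair.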
# [2] = NCI Yeast Anticancer Drug Screen. Data for the mec2-1 strain (AID 157); settings: S. cerevisiae mec2-1 strain, hits give high values
# Outline: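 Cells of the genetically defined mec2-1 yeast strain are incubated with test compound. Inhibition of growth is calculated against vehicle-treated controls.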
# [3] = NCI Yeast Anticancer Drug Screen. Data for the sgs1 mgt1 strain (AID 161);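 further: 0% = growth of cultures given vehicle only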; settings: S. cerevisiae sgs1 mgt1 strain, hits give high values
# Outline: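 Read-out: growth inhibition vs vehicle controls. Cells: mutant yeast strain deficient in DNA damage repair.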
# [4] = NCI Yeast Anticancer Drug Screen. Data for the cln2 rad14 strain (AID 165);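 further: 0% = growth equal to vehicle treated cultures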; settings: S. cerevisiae cln2 rad14 strain, hits give high values
# Outline: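 The screen exposed genetically defined yeast (cln2 rad14) to test compounds and scored growth inhibition relative to vehicle-treated controls.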
# [5] = NCI Yeast Anticancer Drug Screen. Data for the bub3 strain (AID 167); settings: S. cerevisiae bub3 mutant strain, hits give high values
# Outline: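 Readout: yeast growth inhibition, expressed relative to vehicle-only wells. The test organism is a mutant strain from a panel with lesions in DNA repair or checkpoint genes.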
# [6] = NCI Yeast Anticancer Drug Screen. Data for the mlh1 rad18 strain (AID 175); settings: S. cerevisiae mlh1 rad18 strain growth inhibition, hits give high values
# Outline: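 Compound-treated yeast growth, normalised to vehicle controls. Strain bears defined DNA repair mutations.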
# [7] = at 5.0 µM (retest, dose inferred, filed as 0.5)
# [8] = at 50.0 µM (retest, dose inferred, filed as 5.0)
Structure (SMILES),"growth inhibition [1, 7]","growth inhibition [1, 8]",growth inhibition ([1]; at 50.0 µM),"growth inhibition [2, 7]","growth inhibition [2, 8]",growth inhibition ([2]; at 50.0 µM),"growth inhibition [3, 7]","growth inhibition [3, 8]",growth inhibition ([3]; at 50.0 µM),"growth inhibition [4, 7]","growth inhibition [4, 8]",growth inhibition ([4]; at 50.0 µM),"growth inhibition [5, 7]","growth inhibition [5, 8]",growth inhibition ([5]; at 50.0 µM),"growth inhibition [6, 7]","growth inhibition [6, 8]",growth inhibition ([6]; at 50.0 µM)
O=[As](O)(O)CCc1ccccc1,-148%,-168%,2.3%,-50%,-54%,3.75%,-67%,-56%,8.35%,-58%,-65%,17.4%,-67%,-78%,-5.95%,-146%,-115%,5.7%
O=[N+]([O-])c1ccc(SP(=S)(c2ccccc2)c2ccccc2)c([N+](=O)[O-])c1,7%,97% (active),67.3%,17%,98% (active),48.3%,30%,98% (active),88.6% (active),5%,96% (active),83.2% (active),9%,98% (active),48%,28%,99% (active),70.5% (active)
CCC[CH2][Sn]1([CH2]CCC)[O]CCN2CCN(CC[O]1)CC2,-4%,12%,74.1% (active),-4%,13%,94% (active),-3%,9%,83.2% (active),-5%,5%,41.6%,-2%,10%,53.1%,-6%,15%,85.7% (active)
[CH3][Sn]([CH3])([Br])[Br].c1ccc(-c2nnc(-c3ccccn3)nc2-c2ccccc2)cc1,-3%,80% (active),20.4%,-16%,58%,32.9%,-9%,53%,16.4%,-17%,90% (active),11.8%,-4%,87% (active),-3.3%,-23%,47%,23.8%
Nc1nc2ncnc(N)c2nc1-c1ccc(N(CCCl)CCCl)cc1,-2%,46%,55.7%,-3%,38%,46%,-3%,54%,85.4% (active),6%,18%,16.4%,-1%,40%,13.7%,-5%,35%,68.8%
NCCCN1CCN(CCCN2CC2)CC1,1%,84% (active),93.9% (active),1%,30%,58.3%,-1%,83% (active),85.3% (active),-1%,92% (active),93.5% (active),0%,80% (active),86.5% (active),-1%,71% (active),89.8% (active)
CN(C)N(P(N)(Cl)(c1ccccc1)c1ccccc1)P(N)(Cl)(c1ccccc1)c1ccccc1,13%,90% (active),63.2%,22%,97% (active),54.5%,-221%,96% (active),44.9%,0%,88% (active),58.5%,4%,88% (active),49.5%,25%,96% (active),50.6%
O=C(Oc1ccc(S(=O)(=O)F)cc1F)c1ccccc1Cl,5%,99% (active),99.2% (active),5%,99% (active),99.5% (active),-2%,99% (active),99.3% (active),-10%,99% (active),99% (active),6%,99% (active),99.4% (active),21%,99% (active),98.7% (active)
O=[N+]([O-])c1ccc(C(Br)Br)cc1,93% (active),99% (active),99.6% (active),74% (active),99% (active),99.6% (active),79% (active),99% (active),99.7% (active),70% (active),99% (active),98.6% (active),74% (active),99% (active),99.5% (active),97% (active),99% (active),99.5% (active)
CC(=O)[O-].O=[N+]([O-])c1ccc([O-])c(C=NCCN=Cc2cc([N+](=O)[O-])ccc2[O-])c1.[Mn+3],15%,96% (active),91.8% (active),-2%,98% (active),79.2% (active),10%,93% (active),91.6% (active),19%,95% (active),48.2%,1%,94% (active),88.5% (active),12%,97% (active),93.3% (active)
[Au+].[Au+].[Au+].[c-]1nccn1Cc1ccccc1.[c-]1nccn1Cc1ccccc1.[c-]1nccn1Cc1ccccc1,13%,97% (active),76.6% (active),11%,98% (active),88.2% (active),29%,97% (active),88.9% (active),12%,97% (active),88.8% (active),18%,98% (active),84.3% (active),57%,96% (active),90.9% (active)
Nc1cc2[nH]cnc2c([Se])n1,-155%,-6%,56%,-39%,-11%,62.9%,-54%,19%,48%,-60%,-33%,7.45%,-75%,21%,57.5%,-141%,-29%,83.8% (active)
O=P(CCP(=O)(c1ccccc1)c1ccccc1)(c1ccccc1)c1ccccc1.[Cl][Sn]([Cl])([c]1ccccc1)[c]1ccccc1,82% (active),97% (active),87.7% (active),45%,99% (active),90.1% (active),91% (active),98% (active),88.5% (active),32%,97% (active),88.8% (active),81% (active),98% (active),88% (active),88% (active),95% (active),91.6% (active)
CCC[CH2][Sn]1([CH2]CCC)[O]CC(Cc2ccccc2)[O]1 (stereo unspecified),31%,96% (active),85.5% (active),22%,98% (active),90.2% (active),54%,98% (active),86.9% (active),32%,95% (active),84.7% (active),55%,98% (active),89.1% (active),39%,97% (active),88.5% (active)
O=C(c1ccccc1)c1c(CC(O)c2cccnc2)n(C(=O)c2ccccc2)c2ccccc12 (stereo unspecified),6%,96% (active),91% (active),3%,96% (active),89.2% (active),13%,97% (active),90.7% (active),19%,96% (active),56.5%,-5%,97% (active),87.9% (active),2%,94% (active),91% (active)
[N-]=[N+]=Nc1c([N+](=O)[O-])c(=O)n2c3c(cccc13)CCC2,46%,98% (active),85.5% (active),26%,99% (active),88.8% (active),28%,99% (active),92.8% (active),18%,84% (active),90.6% (active),37%,99% (active),90.5% (active),40%,98% (active),90.2% (active)
Cc1cc(C(C)(C)c2ccc(O)c(C)c2)ccc1O,-2%,98% (active),99.3% (active),-4%,99% (active),99.4% (active),-6%,98% (active),99.5% (active),1%,98% (active),97.6% (active),-1%,99% (active),99.2% (active),0%,99% (active),99.3% (active)
